# Test results as given in ChEMBL document CHEMBL4513216, “Probing the Open Global Health Chemical Diversity Library for Multistage-Active Starting Points for Next-Generation Antimalarials” (ACS Infect Dis, 2020).
# The campaign covered roughly 69,000 compounds. About 8,600 (12%) showed an effect of 50% or more. This is one part of a sample in which strong results are shown more often than they occur.
# Test system: Plasmodium berghei
# Assay: Screen against P. berghei liver stage (PbLuc), transformed with Luciferase, at 10uM
# Type: functional, HepG2
# Conditions: tested at 10 uM
row,Structure (SMILES),INHIBITION [%]
1,Cc1nnc(CN2CCC3(CCC(=O)N(C4CCC(O)CC4)C3)CC2)o1 (centres undefined),26
2,CSc1ccccc1C(=O)Nc1ccc(OC2CCN(C)CC2)cc1,11.8
3,CCOCC1CN(C(=O)Cc2ccccn2)Cc2cn(CC)nc21 (centres undefined),31.4
4,Cc1cnn(CC2CCCN2Cc2nnc(-c3ccccc3)o2)c1 (centres undefined),40.9
5,COC(=O)c1cc(C(=O)N2CCC(C)CC2)n(-c2ccccc2)n1,22.265
6,COCCNC(=O)Cn1c(-c2cccc(F)c2)nc(C)c(CCO)c1=O,7.22
7,CN1CCCN(C(=O)c2cc(CN(C)CCc3ccccc3)on2)CC1,53.3
8,c1cnc(N2CCCn3c(nnc3Cn3cccn3)C2)nc1,-7.24
9,NCc1cnn(-c2ccccc2C(=O)NCCc2ccccn2)c1,24.4
10,CCc1nnc2n1CCN(C(=O)c1ccc3cc[nH]c3c1)C2,-7.53
11,CN(C)C(=O)COCc1cncc2c1CCN(Cc1ccccn1)C2,-11
12,Cc1csc(CN2C[C@@H]3COC[C@]3(COCC(=O)N(C)C)C2)n1,-2.35
13,CN1CCN(CCCN(C)S(=O)(=O)CC2CCCCC2)CC1,54.4
14,COc1ccc(CNC(=O)CCSCc2csc(C)n2)cn1,-12.2
15,CC(NC(=O)NCCn1ccnc1)c1nncn1C (centres undefined),39.3
16,CCOc1cc(C)nc(N2CCN(C(=O)Cn3cc(C)cn3)CC2)n1,-83.4
17,CC(C)OCc1ncn2c1CN(Cc1ccoc1)CCC2,59
18,C[C@H](NC(=O)c1cccc(CCC(C)(C)O)c1)C(N)=O,10.3
19,CCC(O)CN1CCN(C(=O)c2sccc2C(C)C)CC1 (centres undefined),23.4
20,CN1CCC(c2cccc(C(=O)N(C)C)n2)CC1,16.5
21,O[C@H]1CN(Cc2cccc(C(F)(F)F)c2)CC[C@@]12CCCO2,37.6
22,Cc1nc(C)n(CC2CCCN2Cc2nc3ccccc3s2)n1 (centres undefined),33.8
23,Cc1ccc(-c2noc([C@@H]3Cc4nc[nH]c4CN3)n2)cc1,36.2
24,CCc1nc(N2CCCC(CO)(CCOC)C2)ncc1C (centres undefined),-1.83
25,CC1CCCN(Cc2c(C3CCOCC3)[nH]c3ncccc23)C1 (centres undefined),59.7
26,CCc1cc(=O)[nH]c(-c2ccc(NC(C)COC)nc2)n1 (centres undefined),-10.3

row,Structure (SMILES),INHIBITION [%]
1,Cc1ncsc1C(=O)NCCCN1CCCCCC1=O,-21.2
2,Cc1cc(C)n(CC2CN(CCOc3ccccc3F)CCO2)n1 (centres undefined),9.14
3,CC(C)CC(=O)NCc1cccc(OCCN(C)C2CCOCC2)c1,71.3
4,CN(C)c1nc2c(c(N3CCc4c(c(CO)nn4C)C3)n1)CCNC2,-2.43
5,Oc1ccc(C2Nc3ccccc3C3=NCCCN32)cc1 (centres undefined),36.4
6,CC(=O)N1CCCCC12CCCN(Cc1ccco1)C2 (centres undefined),28.4
7,O=C(C1CC1)N1CCN2C[C@H](c3ccccc3)[C@@H](CO)[C@H]2C1,51
8,COCC(=O)N1CCC(c2cc3n(n2)[C@@H](C(F)(F)F)C[C@@H](C)N3)CC1,49.6
9,CN(Cc1ccc([S+](C)[O-])cc1)c1ccc(Br)cn1 (centres undefined),43.7
10,OC1CCN([C@@H]2CCN(c3nc(-c4ccccc4)no3)C[C@H]2O)CC1,69.8
11,O=C(NCC1(c2ccc(F)cc2)CCCC1)N1CCOC(CO)C1 (centres undefined),-14.3
12,CCOCC(=O)N1CCC2(CC1)COCCN2CCOC,12.1
13,CC(NC(=O)NCCc1cnn(C)c1)c1ccc(Cl)s1 (centres undefined),68
14,CC(NC(=O)Nc1cccnc1N1CCCC1)c1ccncc1 (centres undefined),7.12
15,Cc1cccc(CN2CCC3(CCCN(C(=O)NC(C)C)C3)C2=O)n1 (centres undefined),8.67
16,COc1ccc(NC(=O)NCc2ccnc(N(C)C)c2)cn1,-15.1
17,O=C(c1cnc(C2CC2)nc1)N1CCCC(c2nccs2)C1 (centres undefined),52
18,CNC(=O)N1CCC2(CC1)CN(C)Cc1cc(F)ccc12,39.3
19,Cc1nn(C)cc1CN1C[C@H]2CC[C@@H](C1)N(Cc1c(C)noc1C)C2=O,-4.4
20,CCN1CCN(CC(C)(O)c2cccc(C(F)(F)F)c2)CC1 (centres undefined),20.1
21,Cc1ccc(-c2ccnc(NCC3(N(C)C)CCOCC3)n2)c(C)n1,19.2
22,Cc1cc(NC2CC3(CCN(Cc4csc(C)n4)C3)C2)ncn1 (centres undefined),-31.1
23,Cn1ncc2c(NC3CCC3)nc(-c3ccncc3)nc21,33.7
24,Cc1cc(CNc2cc(Cl)ccc2C)no1,-4.4
25,Fc1ccc(CC2CCN(Cc3nccs3)CC2)cc1,38.7
26,Cc1nc(C)n(CC2CCCN(Cc3cccc4c3OCCO4)C2)n1 (centres undefined),38.8

row,Structure (SMILES),INHIBITION [%]
1,O=C(CCc1cccc(C2CCNCC2)n1)N1CCCCC1,-3.94
2,Cc1c(NCc2ccccc2C#N)cccc1-n1cnnn1,62.4
3,COC(=O)C(C)(C)NC(=O)C1CC(=O)N(CC2CC2)C1 (centres undefined),25.1
4,CC(Cn1cccn1)NCc1nc(-c2ccsc2)no1 (centres undefined),1.78
5,CCCc1cc(CN(C)C2CCSCC2)n[nH]1,50.1
6,CC(C)COCC1CN(Cc2cnn(C)c2)Cc2ncn(C)c21 (centres undefined),28.3
7,COCCc1ncc(-c2c(C#N)c(N)nc3c2CCc2[nH]ccc2-3)cn1,27.9
8,CCN1CCN(c2ccc(CNC(=O)c3cc(C)on3)cn2)CC1,25.6
9,CS(=O)(=O)NCC1CCCN(C(=O)Nc2ccccc2Cl)C1 (centres undefined),9.48
10,CCc1nnc2n1CCN(C(=O)CCc1ccc(C)c(Cl)c1)C2,-27
11,Cc1nc(NCC2CC2)nc2c1COCC21CCNC1 (centres undefined),38.1
12,CCOC(=O)C1CCN(C(=O)c2cc(Br)ccc2-n2cnnn2)CC1,17.6
13,Cc1cc2c(N3CCC(N(C)Cc4nccs4)CC3)ncnc2s1,87.5
14,COCc1noc(-c2cc(Cl)c3c(c2)OCCCO3)n1,19.8
15,O=C(C1CC(=O)N(C2CC2)C1)N1CCC(Oc2ccccc2Cl)CC1 (centres undefined),-6.88
16,O=C(c1cc(-n2cccn2)ccn1)N1CCOc2ccncc21,52.9
17,COCC(=O)N1CCC2(CCc3ccc(F)cc32)CC1,-30
18,O=C(NCc1nnc2n1CCCC2)c1cn(-c2ccccc2)nn1,36.4
19,CC(Cn1ccnc1)NC(=O)N(C)Cc1ccc2c(c1)OCCO2 (centres undefined),36.1
20,Cc1ccc2c(c1)c(CNC(=O)C1CCCN(CC(N)=O)C1)nn2C (centres undefined),10.5
21,O=C1CCCCN1CCc1nc(C2(c3ccc(F)cc3)CCOC2)no1 (centres undefined),-15.5
22,CC(C)c1nc2c(n1C)CCN(CC(=O)Nc1nncs1)C2,-12.2
23,O=C1CCC2(CCOC2)CN1Cc1nncn1CCc1ccccc1 (centres undefined),10.1
24,O=C(CCCNc1ncccn1)N1CCCC(n2cccn2)C1 (centres undefined),8.48
25,N[C@@H]1CCC[C@@H](Oc2ccc(F)cc2Oc2cccc(F)c2)[C@@H]1O,23.2
26,Cc1nc(C(=O)N2CCCCC2)nn1-c1ccccc1Cl,4.52

row,Structure (SMILES),INHIBITION [%]
1,Cc1nn(C)c(C)c1C(=O)NCc1cc(N(C)C)nc2ccccc12,-21.1
2,CC(C)N1CC[C@@H]2[C@H](COCC3CC3)CN(C)C(=O)[C@@H]2CC1,10.5
3,CCn1cnnc1CNC(=O)NCC(C(C)C)N1CCOCC1 (centres undefined),56.8
4,CC(C)N(C)C(=O)C1CCN(Cc2cnc3ccccn23)CC1,63.3
5,Cc1n[nH]c(C)c1CCNC(=O)C1CCCN(CC(N)=O)C1 (centres undefined),74.4
6,O=C(c1ccsc1)N1CCO[C@@H]2CN(Cc3cccs3)C[C@@H]2C1,-2.46
7,Cc1nn(C)c(C)c1S(=O)(=O)NCCn1ccc(-c2cccs2)n1,63.1
8,CC(=O)NCCC1CCCCN1C(=O)c1cccc(CCC(C)(C)O)c1 (centres undefined),19.7
9,Cc1nnc(NC(=O)NCc2ccc(OC(C)C)nc2)s1,21.5
10,c1cc(CN2CCc3ncc(CN4CCCCC4)n3CC2)cs1,20.9
11,Cc1noc(CN2CCC(Cc3ccc(F)cc3)CC2)n1,57.2
12,O=C(NCC1CC1)[C@H]1C[C@@H]2CCN(Cc3ccc4c(c3)OCO4)C[C@@H]2O1,30.4
13,O=C(NC[C@]12COC[C@H]1CN(Cc1nccs1)C2)N1CCCC1,-20.5
14,CN(CC(=O)NC(Cc1ccsc1)c1cccnc1)Cc1cccnc1 (centres undefined),64.6
15,c1ccc(-c2nnc3sc(CCN4CCCCCC4)nn23)cc1,30.8
16,CCN1CCc2cc(-c3cncn3CCNC3CCS(=O)(=O)C3)ccc21 (centres undefined),27.6
17,CCCc1nc(NCc2c(C)nn(CCC)c2C)c2cnn(C)c2n1,66.6
18,CN(C)c1nc(N)nc(CN2CCCC2c2ccsc2)n1 (centres undefined),25.5
19,CCNC(=O)Cc1n[nH]c(-c2cncc(Br)c2)n1,39.3
20,O=C(NCCOc1ccc2c(c1)OCO2)N1CCC1,23.4
21,c1ccn2c(C3CCCN(c4ncnc5c4CCNC5)C3)nnc2c1 (centres undefined),-20.8
22,Cc1cc(NC(=O)NCC(CC(C)C)N2CCOCC2)n(C)n1 (centres undefined),-0.113
23,Nc1c(N2CCCC2)ncnc1N1CCOCC1,7.53
24,CCOCCN1CCN(CC(O)c2ccc(F)cc2)CC1 (centres undefined),37.9
25,CO[C@H]1CCN(C(=O)c2cc(C)on2)[C@H]1Cc1ccncc1,-15.9
26,Cn1nc(C(=O)NC2CC(C)(C)NC(C)(C)C2)cc1NC(=O)C1CC1,21.8
